Experimental data as given in PubChem BioAssay (NCI).
Compounds without any hit were thinned out: in the full panel of roughly 79,000, 15% have a hit. A number with no mark means an inactive call. The source made the active and inactive calls. No stated cut-off is given here; in the data, active means growth inhibition above about 70%; inactive means the rest.

Legend:
[1] = NCI Yeast Anticancer Drug Screen. Data for the rad50 strain (AID 155);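 further: 0% = growth of vehicle-only cultures of the same strain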; conditions: S. cerevisiae rad50 strain growth inhibition, hits give high values
Method in brief: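 Growth of the mutant yeast was measured after compound exposure and referenced to vehicle-treated cultures.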

[2] = NCI Yeast Anticancer Drug Screen. Data for the mec2-1 strain (AID 157); conditions: S. cerevisiae mec2-1 strain, hits give high values
Method in brief: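 Vehicle-treated cultures served as reference for growth inhibition of compound-exposed mec2-1 yeast.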

[3] = NCI Yeast Anticancer Drug Screen. Data for the sgs1 mgt1 strain (AID 161);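 further: 0% = growth of cultures given vehicle only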; conditions: S. cerevisiae sgs1 mgt1 strain, hits give high values
Method in brief: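 Genetically altered yeast, compound exposure, growth inhibition relative to vehicle.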

[4] = NCI Yeast Anticancer Drug Screen. Data for the cln2 rad14 strain (AID 165);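 further: 0% = growth equal to vehicle treated cultures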; conditions: S. cerevisiae cln2 rad14 strain, hits give high values
Method in brief: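 Each compound was tested on cln2 rad14 yeast. Inhibition of growth was calculated against vehicle-exposed controls.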

[5] = NCI Yeast Anticancer Drug Screen. Data for the bub3 strain (AID 167); conditions: S. cerevisiae bub3 mutant strain, hits give high values
Method in brief: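 Whole-cell yeast assay. The mutant strain was incubated with compounds, and growth inhibition was determined by comparison with vehicle-treated cells.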

[6] = NCI Yeast Anticancer Drug Screen. Data for the mlh1 rad18 strain (AID 175); conditions: S. cerevisiae mlh1 rad18 strain growth inhibition, hits give high values
Method in brief: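 Vehicle-treated cultures served as the reference for growth inhibition in a yeast strain carrying DNA damage repair alterations exposed to each compound.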

[7] = at 5.0 µM (retest, dose inferred, filed as 0.5)
[8] = at 50.0 µM (retest, dose inferred, filed as 5.0)

SMILES | growth inhibition [1, 7] | growth inhibition [1, 8] | growth inhibition ([1]; at 50.0 µM) | growth inhibition [2, 7] | growth inhibition [2, 8] | growth inhibition ([2]; at 50.0 µM) | growth inhibition [3, 7] | growth inhibition [3, 8] | growth inhibition ([3]; at 50.0 µM) | growth inhibition [4, 7] | growth inhibition [4, 8] | growth inhibition ([4]; at 50.0 µM) | growth inhibition [5, 7] | growth inhibition [5, 8] | growth inhibition ([5]; at 50.0 µM) | growth inhibition [6, 7] | growth inhibition [6, 8] | growth inhibition ([6]; at 50.0 µM)
CCCC(=O)Oc1ccc(-c2ccccc2Br)cc1 | 4% | 67% | 92.5% (active) | 3% | 34% | 82.5% (active) | 10% | 44% | 93.5% (active) | 4% | 50% | 89.2% (active) | 18% | 74% (active) | 92.7% (active) | 2% | 31% | 88.1% (active)
CC[N+]1(C)CCC(O)(/C=C/c2ccccc2)C(C(=O)/C=C/c2ccccc2)C1 (stereo not given) | 7% | 98% (active) | 99.3% (active) | 11% | 99% (active) | 99.7% (active) | 12% | 54% | 99.2% (active) | 8% | 98% (active) | 83% (active) | 7% | 99% (active) | 99.3% (active) | 11% | 99% (active) | 99.3% (active)
Cc1ccc2nc(-[n+]3cc4ccccc4cc3C)ccc2c1 | 9% | 99% (active) | 89% (active) | 1% | 100% (active) | 87.6% (active) | 3% | 99% (active) | 89.3% (active) | -1% | 83% (active) | 17.2% | 1% | 100% (active) | 87.7% (active) | 5% | 98% (active) | 87.3% (active)
O=C(Nc1ccc(F)c([N+](=O)[O-])c1)NC(Cc1ccccc1)c1ccccc1 (stereo not given) | -11% | 86% (active) | 91.6% (active) | -2% | 93% (active) | 94.2% (active) | 12% | 92% (active) | 94.2% (active) | 2% | 92% (active) | 88.9% (active) | -4% | 92% (active) | 81.8% (active) | 26% | 91% (active) | 93.1% (active)
O=C1C=CC(=O)N1C1CCCCC1 | 93% (active) | 99% (active) | 99.6% (active) | 60% | 100% (active) | 99.7% (active) | 95% (active) | 99% (active) | 99.5% (active) | 30% | 99% (active) | 99.8% (active) | 90% (active) | 99% (active) | 99.7% (active) | 98% (active) | 99% (active) | 99.6% (active)
c1coc(C2=Nc3cccc4cccc(c34)N2)c1 | 6% | 84% (active) | 50.5% | 5% | 62% | 10.3% | 36% | 81% (active) | 76.7% (active) | 4% | 65% | 32.5% | 5% | 94% (active) | 36.4% | -13% | 96% (active) | 54.6%
O=Nc1c(-c2cccc([N+](=O)[O-])c2)nc2cnccn12 | 39% | 99% (active) | 97.7% (active) | 24% | 99% (active) | 98.5% (active) | 54% | 99% (active) | 95.7% (active) | 23% | 99% (active) | 99.3% (active) | 4% | 99% (active) | 99.7% (active) | 58% | 99% (active) | 97.5% (active)
Cc1ccnc2c1ccc1c(C)ccnc12 | 10% | 98% (active) | 99% (active) | -17% | 99% (active) | 99.1% (active) | 14% | 99% (active) | 99.2% (active) | -21% | 97% (active) | 98.5% (active) | -25% | 98% (active) | 99.1% (active) | 1% | 98% (active) | 99% (active)
Cn1c2ccccc2c2c(C#N)c(C#N)c([N+](=O)[O-])cc21 | 30% | 98% (active) | 97.2% (active) | 29% | 98% (active) | 78.5% (active) | 9% | 98% (active) | 75.2% (active) | 9% | 97% (active) | 42% | 27% | 98% (active) | 93.2% (active) | 26% | 98% (active) | 76.8% (active)
CC1OC2CC(=O)OC2C2=C1C(=O)c1c(O)cccc1C2=O (stereo not given) | 99% (active) | 99% (active) | 91.8% (active) | 100% (active) | 99% (active) | 93% (active) | 99% (active) | 99% (active) | 92.6% (active) | 99% (active) | 99% (active) | 91.4% (active) | 99% (active) | 99% (active) | 91.4% (active) | 99% (active) | 99% (active) | 91.7% (active)
